Test results from PubChem BioAssay (Tox21).
Unmarked numbers belong to inactive results. The source made the active and inactive calls.

These compounds were tested against Glucocorticoid receptor (Homo sapiens) (UniProt P04150) (assay: qHTS assay to identify small molecule agonists of the glucocorticoid receptor (GR) signaling pathway (AID 720691; active means well fitted activation curve with a large enough effect in the signal ratio in the repeat runs, not every such curve was filed as active; inconclusive means weak or mixed curves, or effect the other way; inactive means no such curve, though single readings can be large or run the other way; the % refers to the signal ratio)). Conditions: GR-bla HeLa, beta-lactamase reporter ratio, 18 h; series mostly up to 62.4 µM; activation: at the top concentration.
How it was run: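 Steps: seed GR-bla HeLa cells, incubate 4 h at 37 C/5% CO2; pin-transfer DMSO-dissolved compounds; incubate 18 h at 37 C; add LiveBLAzer B/G FRET substrate; after 2 h at room temperature, measure fluorescence.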
On the % scale 0 is the no-effect control and ±100 the full control effect; potency means the concentration at half of the fitted maximal effect.

Chain of Glucocorticoid receptor (Homo sapiens) (P04150 whole entry, looked up): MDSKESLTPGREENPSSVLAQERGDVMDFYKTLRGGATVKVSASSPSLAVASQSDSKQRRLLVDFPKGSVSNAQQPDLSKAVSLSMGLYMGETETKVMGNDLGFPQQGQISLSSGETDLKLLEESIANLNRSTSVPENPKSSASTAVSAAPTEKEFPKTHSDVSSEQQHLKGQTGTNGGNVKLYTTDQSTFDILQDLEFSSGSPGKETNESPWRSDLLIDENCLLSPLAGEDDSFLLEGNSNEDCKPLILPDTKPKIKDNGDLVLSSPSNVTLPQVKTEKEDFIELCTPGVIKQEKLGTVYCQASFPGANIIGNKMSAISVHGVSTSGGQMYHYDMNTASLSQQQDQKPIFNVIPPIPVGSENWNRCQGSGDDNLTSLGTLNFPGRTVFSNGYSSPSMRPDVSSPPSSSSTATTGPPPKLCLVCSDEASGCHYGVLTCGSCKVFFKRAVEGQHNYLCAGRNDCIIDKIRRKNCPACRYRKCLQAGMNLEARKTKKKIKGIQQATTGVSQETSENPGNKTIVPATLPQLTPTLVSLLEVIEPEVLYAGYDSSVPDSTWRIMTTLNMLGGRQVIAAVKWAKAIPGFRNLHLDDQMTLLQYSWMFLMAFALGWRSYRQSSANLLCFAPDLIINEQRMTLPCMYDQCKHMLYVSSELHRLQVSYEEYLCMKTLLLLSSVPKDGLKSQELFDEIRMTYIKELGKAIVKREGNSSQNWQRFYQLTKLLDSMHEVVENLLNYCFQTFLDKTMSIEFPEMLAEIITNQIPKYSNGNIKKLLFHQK

Point of comparison: CC(C)(C)N(NC(=O)c1ccc(Cl)cc1)C(=O)c1ccccc1, “activation” value -5.79%. Against it:
- CC(=O)OC(c1ccccc1)C(Cl)(Cl)Cl (stereo not given) — higher, 0.178%
- CN1CC[C@]23c4c5ccc(O)c4O[C@H]2[C@@H](O)C=C[C@H]3[C@H]1C5 — higher, 0.0683%
- CCC(C)(C)O — higher, -0.631%
- O=[N+]([O-])c1cc(Cl)c(Cl)cc1Cl — higher, 0.695%
- CN(C)c1ccc(N=O)cc1 — higher, 0.243%
- O=C(O)COc1cc(Cl)c(Cl)cc1Cl — lower, -7.77%
- NP(N)(=O)NC(=O)c1ccc(F)cc1 — higher, 23.4%
- O=C(O)C(F)(F)C(F)(F)C(F)(F)C(F)(F)C(F)(F)C(F)(F)C(F)(F)C(F)(F)F — higher, -3.98%
- Nc1ccc2c(c1)Cc1ccccc1-2 — lower, -13.4%
- CC(Oc1cc(Cl)c(Cl)cc1Cl)C(=O)O (stereo not given) — lower, -6.38%
- C=C(C)C(=O)OCCCCOC(=O)C(=C)C — higher, 0.341%

For Nc1ccccc1C(=O)OCCc1ccccc1, the Potency was “inactive”.
For CN1C(=O)CN=C(c2ccccc2)c2cc([N+](=O)[O-])ccc21, the Potency was 0.338 µM [inconclusive] (active).
For O=CC=O, the Potency was “inactive”.

What follows are compounds tested against Glucocorticoid receptor (Homo sapiens) (UniProt P04150) (assay: qHTS assay to identify small molecule antagonists of the glucocorticoid receptor (GR) signaling pathway (AID 720692; active means well fitted inhibition curve with a large enough effect in the signal ratio in the repeat runs, not every such curve was filed as active; inconclusive means weak or mixed curves, or effect the other way; inactive means no such curve, though single readings can be large or run the other way; the % refers to the signal ratio)). Conditions: GR-bla HeLa, beta-lactamase FRET ratio, dexamethasone-stimulated, 18 h; series mostly up to 58.5 µM; activity change, negative = inhibition: at the top concentration.
How it was run: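 Antagonism was scored as loss of dexamethasone-driven (5 nM final) reporter signal in HeLa cells bearing a glucocorticoid response element–beta-lactamase construct, after 18 h compound exposure at 37 C and 2 h FRET substrate loading.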

Point of comparison: O=C(O)COc1cc(Cl)c(Cl)cc1Cl, “activity change, negative = inhibition” value -3.09%. Against it:
- C=CCN1C[C@H](C)N([C@H](c2ccc(C(=O)N(CC)CC)cc2)c2cccc(OC)c2)C[C@H]1C — higher, 0.0059%
- CN1CC[C@]23c4c5ccc(O)c4O[C@H]2[C@@H](O)C=C[C@H]3[C@H]1C5 — lower, -3.49%
- CC(C)(C)N(NC(=O)c1ccc(Cl)cc1)C(=O)c1ccccc1 — lower, -16.6%
- O=[N+]([O-])c1cc(Cl)c(Cl)cc1Cl — lower, -21.3%
- Nc1ccccc1C(=O)OCCc1ccccc1 — lower, -9.66%
- NP(N)(=O)NC(=O)c1ccc(F)cc1 — higher, 4.35%
- O=C(O)C(F)(F)C(F)(F)C(F)(F)C(F)(F)C(F)(F)C(F)(F)C(F)(F)C(F)(F)F — lower, -25.4%
- CC(Oc1cc(Cl)c(Cl)cc1Cl)C(=O)O (stereo not given) — higher, 5.03%
- C=C(C)C(=O)OCCCCOC(=O)C(=C)C — higher, 4.62%
- COP(=O)(OC)OC(Br)C(Cl)(Cl)Br (stereo not given) — higher, 2.03%

CN(C)c1ccc(N=O)cc1 was tested, and the Potency was 38.9 µM (active).
For CC(=O)NNc1ccccc1, the Potency was 10.9 µM (active).
For O=CC=O, the Potency was “inactive”.
In the case of O=P(OCC(Br)CBr)(OCC(Br)CBr)OCC(Br)CBr (stereo not given), the Potency is reported as 55.7 µM (active).
